# Assay results as given in PubChem BioAssay (NCATS).
# Records with an inconclusive call do not appear. The list shows a part of the results. The source made the active and inactive calls. Unless noted, calls come from the whole dose curve; as a rule, active = well fitted curve in the direction sought with a large enough effect; inconclusive = small, poorly fitted or top-dose-only effect, or another doubt; inactive = no such curve, though single readings can be large; an effect the other way counts as inactive or inconclusive.
# What was measured:
# [1] = molecular target: Lysosomal acid glucosylceramidase (Homo sapiens) (UniProt P04062); test: Glucocerebrosidase-p2 (AID 348; in the data active = potency below about 10 µM; note: potency is the fitted concentration of half-maximal effect); details: purified GBA, blue fluorogenic substrate, 40 min
# Lysosomal acid glucosylceramidase (Homo sapiens), sequence (P04062 whole entry, looked up): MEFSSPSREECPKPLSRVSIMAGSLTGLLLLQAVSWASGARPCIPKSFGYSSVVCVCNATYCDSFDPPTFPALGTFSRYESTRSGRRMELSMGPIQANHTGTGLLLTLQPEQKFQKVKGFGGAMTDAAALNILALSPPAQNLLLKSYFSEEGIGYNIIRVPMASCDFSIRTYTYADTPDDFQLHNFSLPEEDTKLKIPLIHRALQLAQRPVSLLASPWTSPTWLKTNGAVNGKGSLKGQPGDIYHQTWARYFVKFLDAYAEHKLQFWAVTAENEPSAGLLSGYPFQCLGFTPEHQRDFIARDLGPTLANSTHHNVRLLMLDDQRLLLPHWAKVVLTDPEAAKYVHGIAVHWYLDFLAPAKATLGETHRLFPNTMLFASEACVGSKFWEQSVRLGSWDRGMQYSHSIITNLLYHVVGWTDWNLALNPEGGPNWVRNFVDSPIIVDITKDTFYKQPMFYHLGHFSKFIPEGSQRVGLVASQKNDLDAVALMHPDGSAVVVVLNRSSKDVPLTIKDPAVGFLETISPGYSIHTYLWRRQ
# Summary of the method: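 Compounds titrated from 0.6 nM upwards against 0.2 nM enzyme in pH 5.9 citric acid/KH2PO4, taurocholate, tween-20; blue fluorogenic substrate 80 uM, 40 min room temperature, stopped and read Ex 365/Em 440 for AC50.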
# [2] = qHTS profiling of the MIPE4 collection as inhibitors of Plasmodium falciparum (3D7) proliferation (AID 743344; call rule not given here;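 note: scaled between DMSO vehicle wells and 0.29 µM artemisinin as full inhibition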); details: P. falciparum 3D7 in erythrocytes, SYBR Green DNA fluorescence, 72 h; at 5.51 µM (top of the series) unless noted
# Summary of the method: (§1)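 Erythrocytes infected with P. falciparum (0.3% parasitemia, 2.5% hematocrit) incubated with compounds 72 h at 37 C, 5% CO2. Lysis with saponin/Triton buffer containing SYBR Green I, overnight at room temperature in the dark; DNA fluorescence (485/535 nm) normalised to 0.29 uM artemisinin and DMSO.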
# [3] = qHTS profiling of the MIPE4 collection as inhibitors of Plasmodium falciparum (DD2) proliferation (AID 743345; call rule not given here); details: P. falciparum Dd2 in erythrocytes, SYBR Green DNA, 72 h; at 5.51 µM (top of the series) unless noted
# Summary of the method: as §1
# [4] = qHTS profiling of the MIPE4 collection as inhibitors of Plasmodium falciparum (DD2) proliferation (Rep 2) (AID 743346; call rule not given here); details: P. falciparum Dd2 in erythrocytes, SYBR Green DNA, 72 h; at 5.51 µM (top of the series) unless noted
# Summary of the method: as §1
# [5] = qHTS profiling of the MIPE4 collection as inhibitors of Plasmodium falciparum (HB3) proliferation (AID 743347; call rule not given here;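 note: plate controls were DMSO vehicle wells for no effect and artemisinin wells for full effect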); details: P. falciparum HB3 in erythrocytes, SYBR Green DNA, 72 h; at 5.51 µM (top of the series) unless noted
# Summary of the method: as §1
# [6] = molecular target: Flap endonuclease 1 (Homo sapiens) (UniProt P39748); test: qHTS Assay for the Inhibitors of FEN1: Confirmatory Assay for Cherry-picked Compounds (AID 720498); details: FEN1 flap cleavage, TAMRA/BHQ2 fluorogenic DNA substrate; note: potency is the fitted concentration of half-maximal effect; nearly all actives have a fitted effect of over 60% in size
# Flap endonuclease 1 (Homo sapiens), sequence (P39748 whole entry, looked up): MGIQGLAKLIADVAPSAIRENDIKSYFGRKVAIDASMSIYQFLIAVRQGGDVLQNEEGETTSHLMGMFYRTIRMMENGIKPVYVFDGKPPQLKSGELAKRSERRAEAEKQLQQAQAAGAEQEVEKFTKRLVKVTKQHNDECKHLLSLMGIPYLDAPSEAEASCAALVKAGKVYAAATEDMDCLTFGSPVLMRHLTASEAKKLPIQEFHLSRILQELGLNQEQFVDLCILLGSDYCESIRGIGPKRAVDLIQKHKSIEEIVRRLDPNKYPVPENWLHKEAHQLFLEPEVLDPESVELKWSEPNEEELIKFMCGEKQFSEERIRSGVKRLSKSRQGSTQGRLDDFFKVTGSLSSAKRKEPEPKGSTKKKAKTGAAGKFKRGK
# Summary of the method: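 FEN1 at 10 nM was preincubated with compound for 15 min at room temperature, then 50 nM (final) double-flap DNA substrate was added. TAMRA fluorescence released from the BHQ-2-quenched flap was read at 0 and 15 min (ex 525/em 598 nm).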
# [7] = qHTS for Inhibitors of the vitamin D receptor (VDR): Hit Validation using a Cytotoxicity Assay (AID 602204); details: cytotoxicity counter-screen, cell viability; series mostly up to 48.3 µM;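 note: plate controls were DMSO for no effect and high-concentration cycloheximide for full effect; nearly all actives have a fitted effect of over 75% in size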
# Summary of the method: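 Cytotoxicity is flagged by loss of ATP-dependent luminescence in cells treated 18 h with compound. Seeding density was 20,000 cells per well with 4 h pre-incubation; detection took 30 min.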
# [8] = molecular target: Cytochrome P450 2D6 (Homo sapiens) (UniProt P10635); test: Cytochrome P450 family 2 subfamily D member 6 (CYP2D6) small molecule antagonists: luciferase biochemical (cell-free) qHTS assay (AID 1645840; active = well fitted curve in the direction sought with a large enough effect in the repeat runs; an effect the other way counts as inactive or inconclusive; note: nearly all actives have a fitted effect of over 55% in size; note: potency is the fitted concentration of half-maximal effect); details: P450-Glo CYP2D6 enzyme, luciferin luminescence, 1 h; series mostly up to 57.4 µM
# Cytochrome P450 2D6 (Homo sapiens), sequence (P10635 whole entry, looked up): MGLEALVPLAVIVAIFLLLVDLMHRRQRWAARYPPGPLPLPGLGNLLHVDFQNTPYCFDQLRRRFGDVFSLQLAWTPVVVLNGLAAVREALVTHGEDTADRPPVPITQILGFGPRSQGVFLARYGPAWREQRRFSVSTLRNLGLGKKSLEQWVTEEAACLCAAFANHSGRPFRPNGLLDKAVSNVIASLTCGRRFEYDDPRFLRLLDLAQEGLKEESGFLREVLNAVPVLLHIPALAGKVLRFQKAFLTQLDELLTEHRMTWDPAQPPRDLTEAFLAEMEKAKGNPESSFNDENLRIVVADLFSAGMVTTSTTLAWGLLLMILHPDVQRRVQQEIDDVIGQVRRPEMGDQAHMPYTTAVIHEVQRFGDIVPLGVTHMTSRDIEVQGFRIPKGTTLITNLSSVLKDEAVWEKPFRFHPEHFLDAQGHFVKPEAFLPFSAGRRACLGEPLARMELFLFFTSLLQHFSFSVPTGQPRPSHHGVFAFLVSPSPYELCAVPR
# Summary of the method: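 P450-Glo luminescent screen: recombinant CYP2D6 enzyme–proluciferin substrate mix preincubated with compound 10 min at room temperature, then NADPH regeneration added for 1 h at room temperature. Detection reagent added for 20 min; luciferin light read as relative luminescence units.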
# [9] = qHTS for Inhibitors of the vitamin D receptor (VDR): Hit Validation using a Texas Red Assay (AID 602201); details: VDR coregulator binding, Texas Red fluorescence polarization; agonist-bound VDR ligand-binding domain; note: potency is the fitted concentration of half-maximal effect
# Summary of the method: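 After a 2-hour room-temperature incubation, polarization of Texas-Red emission was read (Ex 595 nm/Em 615 nm). Final mix contained 7 nM Texas Red, 1.5 uM VDR-LBD and LG19078.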
# [10] = Cell Viability - BJ (AID 421; calls by dose curve;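 note: potency is the fitted concentration of half-maximal effect; cells exposed to compound for 40 hours at 37 °C before readout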); details: BJ fibroblast viability, qHTS
# Summary of the method: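 Luminescent ATP signal (CellTiter-Glo, 20 min at room temperature) served as the read-out of viable BJ cells after 40 hours of compound treatment. Responses were scaled between DMSO and 100 uM tamoxifen, and AC50 values were obtained by Hill modeling.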
# [11] = Cell Viability - Hek293 (AID 427;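 active = compounds whose dose-response curve shows a full or clear partial loss of cell viability, called from curve shape rather than a numeric limit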;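 note: potency is the fitted concentration of half-maximal effect; cells exposed to compound for 40 hours at 37 °C before reading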); details: qHTS
# Summary of the method: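 Luminescent ATP read-out (CellTiter-Glo, 20 min RT) after 40 hr compound exposure at 37 °C in complete medium. Signal normalized to DMSO (basal) and 100 uM tamoxifen (100% inhibition); concentration-response fitted with the standard Hill equation to give AC50.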
# [12] = Cell Viability - HepG2 (AID 433; calls by dose curve;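 note: potency is the fitted concentration of half-maximal effect; potency for ATP loss meaning cytotoxicity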); details: qHTS
# Summary of the method: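 HepG2 cells, 1500 per well, treated 40 hr at 37 °C in complete medium; viability from intracellular ATP by CellTiter-Glo luminescence. Normalized to DMSO and 100 uM tamoxifen; AC50 from Hill fit of qHTS concentration-response.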
# [13] = Cell Viability - MRC5 (AID 434; calls by dose curve;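 note: potency is the fitted concentration of half-maximal effect; potency reflects cytotoxicity seen as loss of intracellular ATP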); details: MRC5 lung fibroblast viability, qHTS
# Summary of the method: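 qHTS cytotoxicity in human lung fibroblast MRC5 cells; 40 hr treatment, 37 °C; cellular ATP by luciferase luminescence; DMSO = 0%, 100 uM tamoxifen = 100% inhibition; Hill-fit AC50.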
# [14] = Cell Viability - SK-N-SH (AID 435; calls by dose curve;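 note: potency is the fitted concentration of half-maximal effect; compound exposure lasted 40 h at 37 °C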); details: SK-N-SH neuroblastoma cell viability qHTS
# Summary of the method: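 SK-N-SH neuroblastoma cells (1500/well) treated 40 h at 37 °C in complete medium; viability read as cellular ATP by CellTiter-Glo luminescence. Normalized to DMSO and 100 uM tamoxifen; AC50 from Hill fits of qHTS concentration-response.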
# [15] = Cell Viability - N2a (AID 540); details: N2a mouse neuroblastoma cell viability; series mostly up to 92.2 µM;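 note: plate controls were DMSO alone for no effect and tamoxifen control for full effect; nearly all actives have a fitted effect of over 45% in size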
# Summary of the method: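 Mouse neuroblastoma N2a cells (1500/well) were preincubated 5 hr at 37 °C, then exposed to compounds for 40 hr at 37 °C in complete medium. Viability was read as intracellular ATP by CellTiter-Glo luminescence; AC50 from Hill fits.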
# [16] = Cell Viability - NIH 3T3 (AID 541); details: NIH 3T3 cell viability, qHTS; series mostly up to 92.2 µM;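 note: plate controls were DMSO alone for no effect and tamoxifen positive control for full effect; nearly all actives have a fitted effect of over 25% in size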
# Summary of the method: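 NIH 3T3 mouse embryo fibroblasts (1000 cells/well) were plated in complete medium and treated with compound for 40 hr at 37 °C. Viability was read as intracellular ATP by CellTiter-Glo luminescence; AC50 values came from Hill-equation fits of concentration-response data.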
# [17] = Cell Viability - SH-SY5Y (AID 544); details: SH-SY5Y neuroblastoma cell viability; series mostly up to 92.2 µM;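 note: 0% = DMSO alone and -100% = 100 µM tamoxifen; nearly all actives have a fitted effect of over 55% in size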
# Summary of the method: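 Human neuroblastoma SH-SY5Y cells (1500/well) in complete medium were exposed to compounds for 40 hr at 37 °C; intracellular ATP was then quantified by CellTiter-Glo luminescence after 20 min at room temperature. AC50 came from Hill-equation concentration-response fits.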
# [18] = Cell Viability - Renal Proximal Tubule (AID 545); details: renal proximal tubule cells viability, primary cells of rat origin; series mostly up to 91.7 µM;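 note: 0% = DMSO only and -100% = 100 µM tamoxifen; nearly all actives have a fitted effect of over 40% in size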
# Summary of the method: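 Rat renal proximal tubule primary cells, 1000/well, exposed to compounds for 40 hr at 37 °C in complete medium; cellular ATP read by CellTiter-Glo luminescence. AC50 from concentration-response fitted with standard Hill equation.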
# [19] = Cell Viability - Mesenchymal (AID 546); details: mesenchymal cells viability, qHTS; series mostly up to 91.7 µM;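 note: potency is the fitted concentration of half-maximal effect; cells exposed to compound for 40 hours before reading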
# Summary of the method: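 AC50 values reflect the drop in intracellular ATP in a human kidney mesenchymal line derived from normal glomeruli. Treatment lasts 40 hr at 37 °C in complete medium, and the signal comes from CellTiter-Glo luminescence.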
# [20] = molecular target: Estrogen receptor (Homo sapiens) (UniProt P03372); test: qHTS assay for small molecule agonists of estrogen receptor alpha signaling (AID 588514; calls by dose curve;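 note: 0% = vehicle only and 100% = reference agonist; nearly all actives have a fitted effect of over 70% in size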); details: ER-alpha-UAS-bla HEK293, beta-lactamase ratio, 18 h, percent of full estradiol response, vehicle zero; series mostly up to 76.8 µM
# Estrogen receptor (Homo sapiens), sequence (P03372 whole entry, looked up): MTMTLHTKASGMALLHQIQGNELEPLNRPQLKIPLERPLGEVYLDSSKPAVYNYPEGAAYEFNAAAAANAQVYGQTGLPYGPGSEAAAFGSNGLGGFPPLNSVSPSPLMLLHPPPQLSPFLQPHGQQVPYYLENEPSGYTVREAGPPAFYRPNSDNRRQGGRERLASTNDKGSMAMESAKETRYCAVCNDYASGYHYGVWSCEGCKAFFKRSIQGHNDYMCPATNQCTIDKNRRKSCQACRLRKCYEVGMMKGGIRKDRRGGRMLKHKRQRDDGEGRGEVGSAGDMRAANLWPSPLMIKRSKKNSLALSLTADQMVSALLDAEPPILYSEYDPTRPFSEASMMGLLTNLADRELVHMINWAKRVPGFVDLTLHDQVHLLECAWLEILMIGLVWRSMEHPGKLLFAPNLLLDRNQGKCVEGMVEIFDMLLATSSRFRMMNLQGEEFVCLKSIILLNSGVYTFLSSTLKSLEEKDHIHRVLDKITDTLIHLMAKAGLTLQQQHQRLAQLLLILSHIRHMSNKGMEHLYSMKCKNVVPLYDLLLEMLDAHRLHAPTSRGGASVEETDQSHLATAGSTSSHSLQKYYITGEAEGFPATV
# Summary of the method: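 ER-alpha-UAS-bla GripTite HEK 293 cells in medium with 2% charcoal/dextran-treated FBS were treated with compound titrations at 37 C for 18 hrs; beta-lactamase reporter read by CCF4 fluorescence after 2 hrs at RT.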
compound,measurement,setting,value
O=c1c(-c2cccs2)nc2cnc(Oc3cccc(Cl)c3)nc2n1C1CC1,Potency,[1],> 11.4 µM (inactive)
CC1CC2C3CCC4=CC(=O)C=C[C@@]4(C)[C@]3(F)C(O)C[C@]2(C)[C@]1(O)C(=O)CO (stereo partly specified),"parasite growth, % of DMSO control",[2],31.9% [at 28.5 µM]
same,"parasite growth remaining, % of DMSO control (lower = more inhibition)",[3],90.9% [at 28.5 µM]
same,"parasite growth, % of control (lower = inhibition)",[4],44.9% [at 28.5 µM]
same,"growth, % of control",[5],11.4% [at 28.5 µM]
CCC1CCCCN1CCCNC(=O)c1cc2c(Cl)nc3ccccc3c2s1 (stereo unspecified),Potency,[6],33.8 µM (active)
CCCCOc1ccc(CN2C(=O)C(=O)c3cc(Br)cc(C)c32)cc1OC,outcome,[7],inactive
Cc1ccc(Cn2c(C)c3cnn(CC(=O)NCc4ccccc4)c(=O)c3c2C)cc1,Potency,[8],9.52 µM (active)
CCOC(=O)c1ccc(NC(=O)CSc2nc3c([nH]c4ccccc43)c(=O)n2C)cc1,Potency,[8],inactive
CCOc1ccc(NC(=O)c2c(NC(=O)Cc3ccccc3)sc3c2CCC(C)C3)cc1 (stereo unspecified),Potency,[9],3.55 µM (active)
CN(C)CCOC(c1ccccc1)c1ccccc1 (tested in a mixture with another compound),Potency,[10],> 92 µM (inactive)
same,Potency,[11],> 92 µM (inactive)
same,Potency,[12],> 92 µM (inactive)
same,Potency,[13],> 92 µM (inactive)
same,Potency,[14],> 92 µM (inactive)
same,outcome,[15],inactive
same,outcome,[16],inactive
same,outcome,[17],inactive
same,outcome,[18],inactive
same,Potency,[19],25.1 µM (active)
same,outcome,[20],inactive
